From PubChem
The list is not random: actives were taken first. Their share in the collection is about 14%.
USP17 inh: inhibitors of human USP17 deubiquitinase; 47,000 tested, 6.5% active; inhibition, % at 50 µM; purified USP17, Ub-rhodamine cleavage fluorescence, 3 h; AID 1645855, 2021
Target sequence (A8MUK1 whole entry, looked up): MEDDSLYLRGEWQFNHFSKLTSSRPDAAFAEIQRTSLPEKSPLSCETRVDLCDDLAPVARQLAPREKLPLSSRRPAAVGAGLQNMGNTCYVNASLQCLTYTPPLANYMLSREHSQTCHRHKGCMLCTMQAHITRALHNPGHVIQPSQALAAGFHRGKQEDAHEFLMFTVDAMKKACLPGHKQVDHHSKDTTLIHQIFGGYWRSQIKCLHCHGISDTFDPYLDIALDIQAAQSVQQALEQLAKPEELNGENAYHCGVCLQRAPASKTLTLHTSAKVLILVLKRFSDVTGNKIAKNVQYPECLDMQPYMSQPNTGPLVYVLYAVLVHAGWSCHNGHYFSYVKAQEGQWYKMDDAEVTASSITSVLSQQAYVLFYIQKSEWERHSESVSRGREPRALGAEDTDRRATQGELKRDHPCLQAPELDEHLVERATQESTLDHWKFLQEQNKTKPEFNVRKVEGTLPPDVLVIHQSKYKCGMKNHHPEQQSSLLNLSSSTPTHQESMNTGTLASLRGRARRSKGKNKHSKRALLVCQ
USP30 inh: inhibitors of human USP30 deubiquitinase; Ubiquitin carboxyl-terminal hydrolase 30 (Homo sapiens), Q70CQ3; purified USP30, Ub-rhodamine cleavage fluorescence; inhibition, % at 25 µM; 47,000 tested, 5.3% active
USP8 inh: inhibitors of human USP8 deubiquitinase. 47,000 tested, 4.2% active. AID 1645853, 2021. purified USP8, Ub-rhodamine cleavage fluorescence, 30 min. inhibition, % at 20 µM
USP28 block: inhibitors of human USP28 deubiquitinase; 47,000 tested, 3% active; Ubiquitin carboxyl-terminal hydrolase 28 (Homo sapiens), Q96RU2; AID 1645857, 2021; inhibition, % at 25 µM; purified USP28, Ub-rhodamine cleavage fluorescence, 30 min
An asterisk follows results filed as active; i = inactive. Cut-off read from the data, not from the text of the source: active = inhibition above about 30%; inactive = the rest.

SMILES	USP17 inh	USP30 inh	USP8 inh	USP28 block
COCCN1CCC2(COCc3c(C)nc(NCC4CC4)nc32)C1 (stereo unspecified)	3.7	18.9	4.0	8.6
CCOC(=O)[C@@H]1CN[C@H]2c3cccc(F)c3O[C@@H]12	-190.3	i	-3.9	-169.4
CO[C@H]1/C=C/C=C\C=C\C[C@H](OC(=O)[C@@H](C)NC(=O)C2CCCCC2)[C@H](C)[C@@H](O)/C(C)=C\CCc2cc(O)cc(c2O)NC(=O)C1	33.0*	-36.0	-3.9	-6.7
Cc1cccc(-n2c(CSc3nc4ccccc4[nH]3)nc3ccccc3c2=O)c1C	1.0	0.5	-221.7	11.0
O=C(Nc1ccccc1)N1CCC2(CC1)C(=O)Nc1c(Oc3ccccc3)cccc12	-27.1	1.8	5.0	24.1
Cc1nn(Cc2ccccc2)c(Cl)c1C(=O)NC1CCCc2ccccc21 (stereo unspecified)	55.6*	34.8*	10.7	30.6*
O=C1Nc2ccccc2C2(CCN(CC3CCOCC3)CC2)O1	-0.9	10.8	2.5	-5.7
NCCCNC(=O)N1CCC2(CC1)C(=O)Nc1c(Oc3ccccc3)cccc12	-13.0	15.4	-84.3	18.9
CC(/C=C/C=C(\C)[C@H](O)[C@@H](C)[C@@H]1C[C@H](O)[C@@]2(C)O[C@@H]2/C=C/[C@@H](C)[C@H](O)C[C@H](CC(=O)O)C/C=C/C(=O)O1)=C\c1coc(C)n1	-49.7	-101.7	-41.4	-22.1
CN1C(=O)[C@@]23C[C@]4([C@@]56C[C@]78SS[C@](CO)(C(=O)N7[C@@H]5Nc5ccccc56)N(C)C8=O)c5ccccc5N[C@@H]4N2C(=O)[C@]1(CO)SS3	-32.2	67.9*	0.9	-6.1
N#Cc1cccc(CN2CCC3(CC2)OC(=O)Nc2ccccc23)c1	2.3	12.4	19.5	2.9
COc1ccccc1C1SCC(=O)Nc2c1c(-c1ccccc1)nn2-c1ccccc1 (stereo unspecified)	11.1	20.0	10.2	6.6
O=C(Nc1nc2ccccc2s1)c1cccn(Cc2cccc(Cl)c2)c1=O	45.8*	-20.9	-0.1	-11.9
COC1=C(C2=C(OC)C(=O)c3cc4c(c(O)c3C2=O)C(=O)OC(C)C4)C(=O)c2c(cc3c(c2O)C(=O)OC(C)C3)C1=O (stereo unspecified)	70.1*	-41.5	-27.1	67.5*
Cc1ccc(C2SCC(=O)Nc3c2c(=O)[nH]n3C2CCCCC2)cc1 (stereo unspecified)	21.8	17.1	88.3*	9.9
COc1cc2c(c3oc4cccc(O)c4c(=O)c13)C1C=COC1O2 (stereo unspecified)	53.7*	19.6	3.2	50.2*
COc1ccc(C2=NCC(=O)N(Cc3nc(-c4ccccc4)oc3C)c3sccc32)cc1	-9.3	-29.9	-48.9	-4.7
O=C1CSC(c2ccc3c(c2)OCO3)c2c(-c3ccccc3)nn(-c3ccccc3)c2N1 (stereo unspecified)	9.9	30.3*	18.6	18.8
